# Test results as given in PMC5540273 (PLoS ONE, 2017).
# Test system: ABL2
# Details: concentration: 1 μM, replicates: in singlicate; n = 1
# 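Note: KINOMEscan kinase panel screen.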
row,Compound,%Inh [%]
1,Cl.c1ccc(-c2ccc3c(Nc4ccc5[nH]ccc5c4)ccnc3c2)nc1 [GW440138],48
2,Nc1n[nH]c2cnc(-c3ccccc3)cc12 [SB-642124],16
3,CN(C)Cc1ccc(-c2ccc3c(Nc4ccc(Oc5ccccn5)cc4)ccnc3c2)o1 [GW567148],18
4,CC(C)(C)c1ccc2nccc(Nc3cccc(O)c3)c2c1 [GW856795],33
5,O=c1[nH]cc(-c2ccc(N3CCOCC3)cc2)c2sc(-c3cn[nH]c3)cc12 [GSK2276055],0
6,O=C(Nc1n[nH]c2cc(-c3ccoc3)ccc12)C1CC1 [SB-738481],0
7,CC(=O)N1CCN(c2ccc(Nc3nccc(-c4sc(C(C)C)nc4-c4cccc(NS(=O)(=O)c5cccc(Cl)c5)c4)n3)cn2)CC1 [GSK1660437],83
8,COc1cc2c(cc1OCCN1CCNCC1)ncc1c3ccc(C#N)cc3[nH]c21,8
9,CNC(=O)c1ccccc1Nc1nc(Nc2ccc(N3CCOCC3)cc2)ncc1Cl.Cl [GSK1576028],95.6
10,Oc1cc(Nc2ccnc3cc(I)ccc23)ccc1F [GW552771],91.7
11,COc1cccc(C2=C(Nc3ccc(Cl)c(C(=O)O)c3)C(=O)NC2=O)c1 [SB-390769],16
12,O=C(Nc1cccc(-c2nn3ccccc3c2-c2ccnc(Nc3cccc(F)c3)n2)c1)c1c(F)ccc(F)c1Cl [GSK357952],25
13,O=C(Nc1cccc(Oc2ccc3nc(NC(=O)C4CC4)cn3n2)c1)c1ccccc1C(F)(F)F,79
14,CSc1cccc2c(-c3ccncn3)c(-c3ccc(F)cc3)nn12 [GW514786],12
15,Cn1cc(-c2[nH]c3cc(NC(=O)[C@H](N)C4CCCCC4)cc4c3c2C=NNC4=O)cn1,30
16,COc1ccc(CNC(=O)NC2CCN(c3ccnc(Nc4ccc(F)cc4)n3)CC2)cc1 [GSK1379788],0
17,COc1cccc(NC(=O)NC2CCN(c3ccnc(Nc4cc(OC)c(OC)c(OC)c4)n3)C2)c1 (stereo not shown) [GSK1379763],0

row,Compound,%Inh [%]
1,O=C(Nc1n[nH]c2nc(-c3ccc(O)cc3)ccc12)C1CC1 [SB-710363],0
2,CN1CCN(CCCNc2nccc(-c3c(-c4ccc(F)cc4)nn4cc(C(F)(F)F)ccc34)n2)CC1 [GW621581],9
3,c1ccc(-c2n[nH]cc2Nc2ccnc3ccccc23)nc1 [GW694077],0
4,CCc1ccc(-c2ccc3c(c2)-c2c(cnn2C)S(=O)(=O)N3C)cc1,0
5,NCCCC(NC(=O)c1cc(Br)c(-c2ccnc3[nH]ccc23)s1)c1ccccc1.O=C(O)C(F)(F)F.O=C(O)C(F)(F)F (stereo not shown) [GSK1287544],23
6,Nc1ncc(-c2cccnc2)c2scc(-c3ccc4c(c3)CCN4C(=O)Cc3ccccc3)c12 [GSK683281],62
7,Cl.c1ccc(-c2ccc3c(Nc4ccc5[nH]ncc5c4)ccnc3c2)nc1 [GW440137],28
8,Cc1ccc(C)c(NC(=O)NC2CCN(c3ccnc(Nc4ccc(F)cc4)n3)C2)c1 (stereo not shown) [GSK1379720],7
9,COc1cc(Nc2nccc(-c3c(-c4cccc(NC(=O)c5c(F)cccc5F)c4)nn4ccccc34)n2)cc(OC)c1OC [GSK323521],33
10,Fc1ccc(-c2ncn(C3CCNCC3)c2-c2ccnc(Oc3ccc(-c4ccccc4)cc3)n2)cc1 [SB-245391],1
11,COc1cc(Nc2ncc3c(C)nc(-c4cc5ccccc5[nH]4)n3n2)cc(OC)c1OC [GW869516],21
12,Clc1ccc(-c2nn3ncccc3c2-c2ccnc(Nc3ccc4c(c3)OCCO4)n2)cc1 [GW829116],0
13,c1ccc(-c2cnc3nccnn23)cc1 [AH20685],5
14,O=C(Nc1ccccc1F)NC1CCN(c2ccnc(Nc3ccc(F)cc3)n2)CC1 [GSK1379800],12
15,Cc1occc1-c1ncc(OC[C@@H](N)Cc2c[nH]c3ccccc23)cc1-c1ccc2[nH]nc(C)c2c1.O=C(O)C(F)(F)F [GSK682037],47
16,C[C@@H]1CC[C@@H](C(=O)Nc2ccccc2)CN1c1cc(-c2ccc3c(N)n[nH]c3c2)nc(N)n1 [GSK2286062],2
17,COc1cc(Nc2nccc(-c3c(-c4cccc(NC(=O)c5c(F)cccc5F)c4)nn4ncccc34)n2)cc(OC)c1OC [GSK327238],80
